Source: PubChem BioAssay AID488969 (Vanderbilt High Throughput Screening Facility, 2010)
The full ranking holds about 110,000 compounds; the median of “z-score” is about -0.1, and the highest 2% start at about 2. The entries come from a sample that favours the highest values as a whole. Activity calls are given as the source filed them.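 Rule for the calls: active = z-score in the third read window above 3 or below -3; inactive = the rest.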

What follows are compounds tested against Metabotropic glutamate receptor 8 (Rattus norvegicus) (UniProt P70579) (assay: mGluR8 Gi/Go-coupled signaling modulation – cell-based, rat, thallium flux, HTS, primary screen (AID 488969)). Details: HEK293 rat mGluR8, GIRK (G protein-gated inwardly rectifying potassium channel) thallium flux, FluoZin2; at 10 µM; stronger effect = higher value; submaximal glutamate (EC20) added with thallium.
Chain of Metabotropic glutamate receptor 8 (Rattus norvegicus) (P70579 whole entry, looked up): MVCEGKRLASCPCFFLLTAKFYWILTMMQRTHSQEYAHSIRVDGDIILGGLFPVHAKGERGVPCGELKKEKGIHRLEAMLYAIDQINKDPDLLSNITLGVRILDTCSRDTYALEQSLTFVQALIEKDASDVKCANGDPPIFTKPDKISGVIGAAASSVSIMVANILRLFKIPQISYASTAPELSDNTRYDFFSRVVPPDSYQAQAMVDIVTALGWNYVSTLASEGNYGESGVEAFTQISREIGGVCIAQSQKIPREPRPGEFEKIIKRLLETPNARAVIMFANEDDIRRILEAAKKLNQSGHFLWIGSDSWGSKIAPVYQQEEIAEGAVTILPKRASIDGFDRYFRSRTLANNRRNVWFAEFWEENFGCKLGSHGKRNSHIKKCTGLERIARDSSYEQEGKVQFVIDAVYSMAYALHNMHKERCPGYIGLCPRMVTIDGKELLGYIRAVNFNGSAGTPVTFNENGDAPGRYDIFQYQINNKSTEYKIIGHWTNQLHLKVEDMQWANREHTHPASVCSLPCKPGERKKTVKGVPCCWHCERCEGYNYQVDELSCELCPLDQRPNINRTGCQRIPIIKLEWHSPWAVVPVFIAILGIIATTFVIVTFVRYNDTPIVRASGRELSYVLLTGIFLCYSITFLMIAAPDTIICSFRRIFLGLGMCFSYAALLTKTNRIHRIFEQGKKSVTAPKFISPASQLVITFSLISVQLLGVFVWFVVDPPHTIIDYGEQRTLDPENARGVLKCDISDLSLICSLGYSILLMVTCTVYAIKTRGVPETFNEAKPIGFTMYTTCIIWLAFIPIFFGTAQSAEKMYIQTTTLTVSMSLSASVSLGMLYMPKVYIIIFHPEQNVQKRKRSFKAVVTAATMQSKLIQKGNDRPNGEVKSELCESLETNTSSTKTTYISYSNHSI

SMILES | z-score
N#Cc1c(N)nc2c(c1-c1ccncc1)CCCC2 | -0.232
O=C(NC(=S)Nc1nc2c(s1)CCCC2)c1ccccc1 | 4.37 (active)
NS(=O)(=O)c1ccc(NC(=O)COC(=O)CCC2CCCCC2)cc1 | -0.157
Cc1cc(NC(=O)c2c(F)cccc2Cl)n(-c2nc3ccccc3[nH]2)n1 | 3.06 (active)
S=c1nc(-c2ccc(Br)cc2)oc2c1CCCC2 | 4.2 (active)
Cc1ccc(NC(=O)c2ccc(OC(=O)COc3ccc(Cl)cc3C)cc2)cc1 | -0.069
CCC(C)[C@H](NC(=O)Nc1ccc2c(c1)OCCO2)C(=O)O (some centres undefined) | -0.196
O=C(C1CCCN1S(=O)(=O)c1cccc2cccnc12)N1CCc2ccccc2C1 (centres undefined) | -0.115
O=C(CC12CC3CC(CC(C3)C1)C2)NCC(=O)OCc1cc(=O)oc2ccc3ccccc3c12 | -0.205
COc1ccc(Cl)cc1NC(=O)CN(C)C1CCCCC1 | 0.225
O=c1c(-c2ccc(Cl)cc2)[n+]([O-])c2ccccc2n1O | 14 (active)
COc1cccc(CNC(=O)C2(C)Oc3ccccc3NC2=O)c1 (centres undefined) | -0.3
O=C(Nc1ccccc1C(F)(F)F)Nc1cccc2ccccc12 | 0.33
CCN(CC)P1(=O)OC(c2cc(OC)c(OC)c(OC)c2)=Nc2c1c(C)nn2-c1ccccc1 (centres undefined) | -1.4
S=C(Nc1ccc(Cl)cc1)c1nc2ccccc2[nH]1 | 6.95 (active)
Cc1cc(N2CCCCC2)nc(NCc2ccccc2)n1 | 0.794
Cc1nc2c(-c3ccc(F)cc3)c(C)nn2c(C)c1CCC(=O)N1CCN(c2ccccc2)CC1 | -0.81
CCc1cc(-c2n[nH]c(=S)n2-c2ccccc2C)cs1 | -0.325
COC(=O)c1ccc(CSc2ccc3nnc(-c4cccc(F)c4)n3n2)o1 | -0.901
CCCCP(=O)(CCCC)CCP(=O)(c1ccccc1)c1ccccc1 | -0.667
O=C1CC(C(=O)Nc2ccccc2)C2(CCCC2)O1 (centres undefined) | -0.154
CC1(C)Cc2nc3sc4c(SCC(=O)NCc5ccco5)ncnc4c3cc2CO1 | -0.999
CN(C(=O)c1ccccc1Cl)C1CCCCC1 | 0.549

SMILES | z-score
Cc1ccc(C(=O)Nc2nnc(-c3ccco3)o2)cc1C | 0.973
Cc1nc(=S)c2ccccc2[nH]1 | 1.49
CCOC(=O)c1ccc(NS(=O)(=O)c2ccc(SC)cc2)cc1 | -0.12
OCCCCNCc1ccc(OCc2ccccc2Cl)cc1 | 2.17
Cc1onc(-c2c(Cl)cccc2Cl)c1C(=O)N1CCc2ccccc2C1 | 0.0144
CN(C)C(CNC(=O)CCCc1c[nH]c2ccccc12)c1ccco1 (centres undefined) | -0.0945
Cc1ccc(-n2c(SCC(N)=O)nc3c(c2=O)C2(CCCC2)Cc2ccccc2-3)cc1 | -0.348
CCN(CC(=O)c1c(N)n(C)c(=O)n(C)c1=O)c1cccc2ccccc12 | 2.55
CCCn1nnc(NC(=O)COc2ccc(Cl)cc2)n1 | -0.244
Cc1ccc(S(=O)(=O)c2ccc(C)cc2)cc1 | -0.487
COc1ccc(CCC(C)NCC2CCCCC2)cc1 (centres undefined) | 0.819
Cc1ccc(NC(=S)N=Nc2c(O)n(C)c3ccc(S(=O)(=O)N4CCOCC4)cc23)cc1 | 3.93 (active)
COC(=O)CC(NC(=O)c1ccc(C)cc1)c1ccccc1 (centres undefined) | -0.129
COc1cc(OC)c(-c2cc(C(=O)O)ccc2OC)c(OC)c1 | -0.305
S=C(NCc1ccco1)Nc1cccc(Cl)c1 | 0.899
CC(C)[C@H](NC(=O)c1ccccc1F)C(=O)Nc1nc2c(s1)CCCC2 | 2.3
BrC(/C=N/Nc1nc(N2CCOCC2)nc(N2CCOCC2)n1)=C/c1ccccc1 | -0.171
CCn1c(SCC(N)=O)nc2sc3c(c2c1=O)CCCC3 | 8.59 (active)
Nc1sccc1C(=O)c1ccc(Cl)cc1 | -0.434
CCC1(c2ccccc2)NC(=S)N(c2cccc(C)c2C)N1 (centres undefined) | 1.26
COc1cc2c(cc1NC(=O)COc1ccccc1OC)oc1ccccc12 | 5.54 (active)
Cc1ccccc1NC(=S)/C(=C(\[O-])c1ccc(C)c([N+](=O)[O-])c1)[n+]1ccccc1 | 0.013
COc1ccc(OC)c(NC(=O)CSCc2cnn(-c3ccccc3)c2-n2cccc2)c1 | 0.126

SMILES | z-score
COc1ccc(NC(=O)c2cccnc2SC)cc1S(=O)(=O)N1CCCCC1 | -0.467
CC1(C)NC(=O)N(CC(O)COc2ccc(-c3ccc(C#N)cc3)cc2)C1=O (centres undefined) | 5.36 (active)
Cc1cc(C)nc(NC(=O)c2ccc(C)c([N+](=O)[O-])c2)n1 | -0.0674
S=c1[nH]nc(-c2ccco2)n1/N=C/c1ccc(Cl)cc1Cl | 6.87 (active)
CCOCc1c(C(=O)OCC(=O)Nc2ccc(C)c(S(=O)(=O)N(C)C)c2)oc2ccccc12 | 9.51 (active)
O=C(COc1ccc(F)cc1Br)N1CCc2ccccc21 | -0.0164
O=C(O)CCCn1nc(C(F)(F)F)c2c1CCCCC2 | -0.241
CC1CCCCN1CCCn1c(=S)[nH]c2ccccc2c1=O (centres undefined) | 3.46 (active)
CCC(=O)Oc1ccc(C(=O)Nc2cccc(C(=O)c3ccccc3)c2)cc1 | 0.022
CN(C)c1cccc(C(=O)OCC(=O)NCC2CCCO2)c1 (centres undefined) | -0.266
Cc1nn(CCC#N)c(NC(=O)c2ccc(Cl)cc2Cl)c1P(=O)(Nc1ccc([N+](=O)[O-])cc1)N1CCOCC1 (centres undefined) | -0.0204
COc1ccc(/C=N\NC(=O)/C(=C\Nc2nccc(C)n2)NC(=O)c2ccccc2)cc1 | -0.263
O=C(/C=C/c1cccc([N+](=O)[O-])c1)NCCSc1ccccc1 | -0.3
Cc1ccc(CN(Cc2ccco2)S(=O)(=O)c2ccc(S(=O)(=O)NCC3CCCO3)cc2)cc1 (centres undefined) | -0.00067
O=C(OC1CCCCC1=O)c1cccc(S(=O)(=O)NCc2ccccc2)c1 (centres undefined) | -0.182
Cc1ccc(C)c(NC(=O)CNS(=O)(=O)c2ccccc2)c1 | -0.144
Cc1ccc2ncccc2c1[N+](=O)[O-] | -0.242
CCN1C(=O)CC(N2CCC(Cc3ccccc3)CC2)C1=O (centres undefined) | -0.239
CCNC(=S)N/N=C/c1ccco1 | 0.768
Cc1csc(NC(=S)Nc2cccc(Cl)c2)n1 | 14.7 (active)
Cc1ccc(C(=O)NCC2CCCO2)cc1[N+](=O)[O-] (centres undefined) | 0.0557
CCN=c1scc(-c2cccs2)n1/N=C/c1cc(OC)ccc1O | 2.02
O=C(Cn1cc([N+](=O)[O-])cn1)N1CCc2ccccc21 | 0.0712

SMILES | z-score
COc1ccccc1NC(=O)COC(=O)c1ccc2c(c1)nc(C)n2-c1ccccc1 | -0.283
O=C(NCc1cccnc1)C1CCN(C(=O)c2ccc(Cl)cc2Cl)CC1 | -0.0203
Cc1ccc2[nH]c3c(=O)n(CCC4=CCCCC4)cnc3c2c1 | -0.447
Cc1ccc(-c2nc3ccccc3o2)cc1NC(=S)NC(=O)c1cccs1 | 1.65
Fc1ccccc1N1CCN(C(c2cccs2)c2nnnn2CCc2ccccc2)CC1 (centres undefined) | 0.131
CC1=CC(C)(C)n2c(O)c(N=NC(N)=S)c3c(C)ccc1c32 | 1.1
O=C(CSc1ccc(-c2ccccc2)nn1)c1ccccc1 | 0.0905
CCCn1nc(CC(=O)OCC)c2ccccc2c1=O | 0.73
COc1cc(CNC2CCCC2)cc(Cl)c1OCc1ccccc1F | 2.5
CCCCCC[n+]1c(-c2ccc(Cl)cc2Cl)csc1Nc1ccccc1 | -0.156
COc1ccccc1NC(=S)NC(NC(=O)c1ccco1)C(Cl)(Cl)Cl (centres undefined) | -0.246
Cn1c(SCC(=O)Nc2ccc(N3CCOCC3)c(Cl)c2)nnc1-c1ccccc1 | -0.0676
CCC(CC)NC(=O)COC(=O)c1ccc(OCc2ccc(C(C)=O)cc2OC)c(OC)c1 | -0.23
O=C(CCc1ccccc1)Nc1cc(Cl)ccc1O | -0.624
CN(C)CCCOc1ccc(C(C)(C)c2ccccc2)cc1 | 3.07 (active)
COc1ccc(OCCNc2cc(N3CCCCC3)ccc2[N+](=O)[O-])cc1 | -0.255
COc1ccc(NS(=O)(=O)c2ccc(NC(=O)c3ccc(N(C)S(C)(=O)=O)cc3)cc2)c(OC)c1 | -0.141
O=c1[nH]cnc2c1sc1nc3c(c(-c4ccc(Cl)cc4)c12)CCC3 | -0.722
CC(=O)c1c(C)[nH]c(C(=O)Nc2ccc(Cl)c(S(=O)(=O)N3CCOCC3)c2)c1C | 1.6
COc1ccc(CCNC(=O)c2cc(-c3ccccc3)on2)cc1OC | 0.914
CC(C(=O)Nc1ccc([N+](=O)[O-])cc1)N1CCN(C/C=C/c2ccccc2)CC1 (centres undefined) | -0.146
Cc1ccc(Cn2c(SCC(N)=O)nc3c2c(=O)n(C)c(=O)n3C)cc1 | -0.328
Cc1ccccc1Nc1nc2ccccc2s1 | 0.103

SMILES | z-score
COc1ccc(CN(C(=O)CO/N=C/c2ccccc2)c2ccccc2C(=O)O)cc1 | -0.413
Cc1cccc(NC(=O)CSc2nc3ccc(NC(=O)CSc4nnnn4-c4ccccc4)cc3s2)c1C | 0.181
CCc1nnc(NC(=O)C2COc3ccccc3O2)s1 (centres undefined) | 0.0066
C=CCSc1nc2sc3c(c2c(=O)n1CC=C)CCc1ccccc1-3 | -0.139
Cc1ccc(Cl)cc1NC(=O)c1cnn2c1NC(c1ccco1)CC2C(F)(F)F (centres undefined) | -0.148
Cc1c(NC(=O)CSc2nccn2C)c(=O)n(-c2ccccc2)n1C | -0.0895
COc1ccc(S(=O)(=O)N(C)CC(=O)Nc2ccc(C(F)(F)F)cc2)cc1Cl | 1.57
CCN(CC)CCNC(=O)c1c(C)n(-c2ccccc2)c2cc(Br)c(OC)cc12 | 2.84
Cn1c(C(=O)NCCCN2CCCCCC2)cc2c(=O)n(C)c3ccccc3c21 | 2.52
O=C(Nc1ccc(F)cc1)C(c1ccccc1)N1CCN(C(=O)c2ccco2)CC1 (centres undefined) | -0.404
Cc1cccc2sc(N(CCN(C)C)C(=O)/C=C/c3cccs3)nc12 | -0.145
Cc1ccc(CC2CC(=O)N(c3nc4ccccc4n3C)C2=O)cc1 (centres undefined) | -0.156
Cc1sc(NC(=O)c2cc(-c3ccc(Cl)cc3)nc3ccccc23)c(C(N)=O)c1C | -0.126
N/C(=N\OC(=O)Cc1ccccc1)c1ccc(Br)cc1 | 2.92
O=C(NCc1nc2ccccc2[nH]1)c1cccc(S(=O)(=O)N2CCCC2)c1 | 2.4
CCOP(=O)(OCC)C(Nc1ccccn1)c1ccc(F)cc1 (centres undefined) | -0.18
COc1ccc(NC(=S)N/N=C2\CC(C)(C)Oc3ccc(OC)cc32)cc1 | -0.239
CS(=O)(=O)c1ccc2nc(NC(=O)Nc3cccc(Cl)c3)sc2c1 | 0.135
O=C(CSc1nc(O)cc(=O)[nH]1)N1CCCc2ccccc21 | -0.65
O=C(O)C1CCN(C(=O)c2ccc(Cl)cc2)CC1 | 0.000989
Cc1ccccc1CSCC(=O)Nc1c(C)n(C)n(-c2ccccc2)c1=O | -0.0609
Cc1ccccc1N=C1NC(=O)CS1 | 0.516
